Test results taken from PubChem BioAssay (NCI).
The panel holds about 83,000 compounds, 20% with a hit somewhere; the sample as a whole holds those more often.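 The endpoint reported here, percent growth, reads 100 for growth as untreated, 0 for no net growth and -100 for all cells dead.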 Calls of active or inactive are those of the source. The calls were made as follows: active = growth percent below 10; inactive = the rest.

Assays:
Experiment in all cases: NCI-60 one-dose screen, 48 h (100 = growth as untreated, 0 = no growth, -100 = all killed)
Settings in all cases: 10 µM unless noted
[1] = tested on: HCT-15 colon
[2] = tested on: HT29 colon
[3] = tested on: SNB-75 CNS
[4] = tested on: SNB-19 CNS
[5] = tested on: U251 CNS
[6] = tested on: PC-3 prostate
[7] = tested on: SK-MEL-5 melanoma
[8] = tested on: UACC-62 melanoma
[9] = tested on: LOX IMVI melanoma
[10] = tested on: SK-MEL-28 melanoma

Measured: growth

COc1c2c(c(Br)c3c1C(CCc1ccccc1)N(C)CC3)OCO2 (configuration not stated)
active: [9] 6%
inactive: [1] 24.6% | [2] 16.5% | [3] 63.8% | [4] 36.8% | [5] 43.3% | [6] 41.3% | [7] 25.3% | [8] 16.3% | [10] 19.2%

N#C/C(=C1/C(=O)Nc2ccccc21)c1nnc(NC(=O)c2ccc(-n3c(=O)[nH]c4ccccc4c3=O)cc2)s1
active: [9] 0.591%
inactive: [1] 14.8% | [2] 26.9% | [3] 79.5% | [4] 51.1% | [5] 37.5% | [6] 31.8% | [7] 10.3% | [8] 42% | [10] 34.4%

Cc1ccc(C2CC(c3ccc(S(=O)(=O)NCCNc4nc(N(C)C)nc(N5CCOCC5)n4)cc3)=Nc3c(N)nc(N)nc3N2)cc1 (configuration not stated)
inactive: [1] 44.5% | [2] 17.9% | [3] 59.5% | [4] 57.3% | [5] 50.6% | [6] 27.9% | [7] 34.5% | [8] 71.1% | [9] 17.7% | [10] 71.1%

COc1ccc(C(=O)NNC(=O)CSc2nc3sc4c(c3c(=O)n2-c2ccc(Cl)cc2)CCCC4)cc1
inactive: [1] 76.3% | [2] 91.2% | [3] 44.5% | [4] 63.3% | [5] 42.3% | [6] 80.6% | [7] 46.8% | [8] 26.1% | [9] 55.5% | [10] 72.5%

Cc1cccc(NCC(=O)N2CCN(c3ncnc4c3cnn4-c3ccccc3)CC2)c1
inactive: [1] 72.9% | [2] 83.5% | [3] 53.5% | [4] 88.9% | [5] 87.1% | [6] 70% | [7] 37.5% | [8] 34.6% | [9] 53.8% | [10] 59%

COc1cccc(C(N)=Nc2ccc(OCCCCCCCCn3cncn3)cc2)c1
inactive: [1] 11.7% | [3] 60.8% | [4] 24.6% | [6] 37.7% | [8] 27.4% | [9] 20% | [10] 55.3%

CC(C)CN1C(=O)/C(=C\C(=O)c2cc3ccccc3oc2=O)c2ccccc21
inactive: [1] 45.3% | [2] 114% | [3] 82.6% | [4] 100% | [5] 106% | [6] 96.6% | [7] 97% | [8] 83.2% | [9] 85.7% | [10] 90.1%

OC1CCC(Cn2c(C(F)(F)F)cc3c(Cl)ncnc32)CC1 (configuration not stated)
inactive: [2] 49.9% | [5] 11.6% | [6] 23.5% | [10] 20.2%
active: [1] -14.2% | [3] -71.6% | [4] -88.6% | [7] -83.6% | [8] -53.5% | [9] -98.4%

Cc1nc2sccn2c1-c1nnc(SCc2ccccc2)o1
inactive: [1] 89.2% | [2] 85.6% | [3] 106% | [4] 80.6% | [5] 82.8% | [6] 82% | [7] 90% | [8] 80.2% | [9] 92.7% | [10] 94.8%

N#Cc1c(-c2ccc(F)cc2)nc(SCc2ccc(F)cc2)nc1N1CCNCC1
active: [1] -42.8% | [2] -79.1% | [5] -95.5% | [7] -67.4% | [8] -91.6% | [9] -100% | [10] -97.6%
inactive: [3] 19.3% | [4] 49.6% | [6] 11.3%

FC(F)(F)c1cc2c(Cl)ncnc2n1CCN1CCCCC1
inactive: [2] 56.2% | [3] 13.6% | [5] 81.8% | [6] 55.8% | [7] 83.2% | [8] 50.8% | [10] 52.5%
active: [1] -30.7% | [4] -35.3% | [9] -88.8%

COc1cc(CNC(=O)C[C@H](C)CCC=C(C)C)ccc1OCc1cn(-c2cccc(C(F)(F)F)c2)nn1
inactive: [1] 56.8% | [2] 96.6% | [3] 65.2% | [4] 97.2% | [5] 51% | [6] 82.5% | [7] 78.8% | [8] 72.1% | [9] 80.7% | [10] 91.6%
